Most compounds without a hit are left out; they make up all but 0.19% or so of the library.
Bim-Bcl-W = inhibitors of Bim-Bcl-W interaction, human; Q92843; bead-based flow cytometry, Bim peptide-Bcl-W binding; inhibition, % at 10 µM; actives 0.02% (n = 190,000); AID 952;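 also: 0% = bound tracer without compound and 100% = peptide blocker; higher means less fluorescent Bim peptide bound to Bcl-W beads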
Target sequence (Q92843 whole entry, looked up): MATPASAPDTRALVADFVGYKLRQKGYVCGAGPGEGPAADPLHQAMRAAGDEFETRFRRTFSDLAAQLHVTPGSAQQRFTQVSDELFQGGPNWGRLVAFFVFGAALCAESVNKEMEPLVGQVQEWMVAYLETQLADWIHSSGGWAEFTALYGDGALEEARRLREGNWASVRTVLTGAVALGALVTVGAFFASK
Bcl-XL Bim block = disrupts Bim peptide binding to human Bcl-XL; Q07817; bead flow cytometry, fluorescence; inhibition, % at 10 µM; actives 0.04% (n = 190,000)
Bcl-B Bim block = human Bim-Bcl-B interaction inhibition. Q9HD36. actives 0.073% (n = 190,000). inhibition, % at 10 µM. bead-based flow cytometry, Bim peptide-Bcl-B binding;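 also: 0% = tracer peptide without compound and 100% = reference inhibitor peptide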
Target sequence (Q9HD36 whole entry, looked up): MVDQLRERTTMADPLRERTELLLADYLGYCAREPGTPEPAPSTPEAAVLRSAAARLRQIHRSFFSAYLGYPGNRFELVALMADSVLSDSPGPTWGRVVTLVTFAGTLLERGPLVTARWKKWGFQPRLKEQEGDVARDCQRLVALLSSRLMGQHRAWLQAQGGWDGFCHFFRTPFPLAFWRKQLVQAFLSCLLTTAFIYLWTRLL
Bim-Bcl-2 = inhibitors of Bim-Bcl-2 interaction, human; Bead-based flow cytometry, Bim peptide-Bcl-2 binding; actives 0.06% (n = 190,000); inhibition, % at 10 µM; P10415; AID 950; in the data active = inhibition above about 40%;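 also: 0% = no compound wells with probe peptide and 100% = reference peptide inhibitor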
Bfl-1 Bim block = inhibitors of Bim-Bfl-1 interaction, human; Q16548; Bead-based flow cytometry, Bim-Bfl-1 binding inhibition; inhibition, % at 10 µM; actives 0.12% (n = 190,000); AID 1008;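 also: 0% = wells without compound plus tracer and 100% = blocker peptide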
Starred values were filed as active, the others as inactive; nt = no result given. Rule as the data show it, unless noted: active = inhibition above about 40%.

SMILES	Bim-Bcl-W	Bcl-XL Bim block	Bcl-B Bim block	Bim-Bcl-2	Bfl-1 Bim block
COc1cccc(C(=O)/C=C/Nc2ccc(S(=O)(=O)Nc3onc(C)c3C)cc2)c1	17	3	78*	82*	53*
O=C(Nc1ccc(N2CCOCC2)cc1)Nc1ccc2nc(-c3ccco3)c(-c3ccco3)nc2c1	14	6	0	5	29
O=C(N/N=C/c1ccncc1)c1cccc(NC(=O)c2ccccc2Cl)c1	29	43*	21	32	34
O=C1OC(Nc2ccc3ncccc3c2)c2ccccc21 (stereo not given)	6	3	-3	5	14
CC(C)C12CN3CC(C(C)C)(CN(C1)C3c1ccccc1)C2O (stereo not given)	-2	11	-1	-2	-3
Cc1cccc(-c2cnn(-c3cccc([N+](=O)[O-])c3)c2N)c1	0	0	-4	-1	-4
NC(=O)c1sc2nc3c(c(-c4ccco4)c2c1N)CCC3	12	14	7	2	8
CCOC(=O)C1(CC/C(C)=N\NC(N)=O)CC(C)(C)OC1=O (stereo not given)	11	18	-49	14	44*
O=C(NC1=NCCS1)NC12CC3CC(CC(C3)C1)C2	15	18	84*	84*	60*
O=C(COc1ncnc2ccc(Br)cc12)Nc1ccc(N2CCOCC2)cc1	-2	-6	-4	-9	-14
O=C(CSc1ccc2nnc(-c3ccccn3)n2n1)Nc1nccs1	27	40*	24	8	7
CCOC(=O)N1CCN(c2c(NCCc3ccccc3)c(=O)c2=O)CC1	-1	-5	-2	-5	-7
Brc1ccc2ncnc(Nc3ccc(N4CCOCC4)cc3)c2c1	7	3	48*	5	5
Cc1ccc(Sc2c(C#N)c(-c3ccccc3)nn2C)cc1	10	8	68*	78*	47*
C=CSc1sc(Cl)c(N2CCOCC2)c1[N+](=O)[O-]	-1	-3	-6	-3	-3
Cc1csc(SC(C)C(=O)NCC(=O)Nc2ccc(F)c(F)c2F)n1 (stereo not given)	1	0	-2	1	-3
COc1ccc(-c2csc(NC(=O)CSc3ccc(Br)cc3)n2)c(OC)c1	-7	-9	-9	-6	-6
Cc1cc(C)nc(SCc2cc(=O)c(OC(=O)c3ccc(Cl)c([N+](=O)[O-])c3)co2)n1	36	52*	18	13	0
COc1ccc2cc3c(N)c(C(=O)NCc4ccco4)sc3nc2c1	-1	0	-2	1	4
CC1(C(=O)N(CC(=O)NC2CCCC2)Cc2ccco2)CC(=O)N=C2C=CC=CN21 (stereo not given)	23	25	nt	88*	nt
CC1(C)C2CC=C(/C=N/NC(=S)NCCc3ccccc3)C1C2 (stereo not given)	1	0	1	1	-3
CC(C)(C)C1=CC(=O)C(=O)C(C(C)(C)C)=C1	9	0	2	18	56*
CSC1=NC(=O)/C(=C/c2ccc(SC)cc2)S1	-1	-2	-1	0	-4
Nc1c(C(=O)NC2CC2)sc2nc3c(c(-c4ccco4)c12)CC/C3=C/c1ccco1	34	29	34	43*	56*
COc1cccc(NC(=O)CSc2nncn2N)c1	23	39	22	28	41*
SMILES	Bim-Bcl-W	Bcl-XL Bim block	Bcl-B Bim block	Bim-Bcl-2	Bfl-1 Bim block
Cc1cc(NC2CCCCC2)nc2ccccc12	-3	-4	-2	-8	-12
CC[n+]1c(/C=C/N(C)c2ccccc2)oc2ccc(Cl)cc21	18	24	12	23	25
COc1ccc(-c2noc(COc3ccc4c(c3)OCO4)n2)cc1OC	18	23	nt	85*	nt
CCCn1nnnc1SCC(=O)N1CCN(C(=O)c2ccco2)CC1	0	-8	-5	-7	-15
CNc1ccc(Br)cc(C(=O)/C=C/c2ccc(OC)cc2)c1=O	10	0	-8	8	18
COc1ccc2[nH]c(=O)c(CN(Cc3cccs3)C(=S)Nc3ccccc3)cc2c1	-8	-8	-8	-11	-14
O=C(OCc1nc2ccccc2[nH]1)C12CC3CC(CC(C3)C1)C2	0	0	42*	12	6
CCOc1cc(/C=C2/N=C(C)C(C(=O)OC)=C2O)ccc1O	59*	34	44*	59*	58*
CCOc1ccc2noc3c2c1C(=O)c1ccccc1-3	3	3	2	0	3
Cc1nc2ncccn2c1-c1csc(Nc2ccccc2)n1	24	44*	20	5	-1
CCN(CC)CCN(C(=O)c1ccc(N2C(=O)CCC2=O)cc1)c1nc2cc3c(cc2s1)OCCO3	4	1	36	43*	32
CCN1/C(=C/c2ccc3cc(C)ccc3[n+]2C)Sc2ccc3sccc3c21	22	34	4	54*	46*
OCCCNC(=S)Nc1ccc2nc(-c3ccccn3)c(-c3ccccn3)nc2c1	5	-14	-10	-1	-8
COC(=O)c1ccc(/C=N/NC(=O)CC(=O)NCc2cccnc2)cc1	5	3	51*	54*	32
COc1ccc(OC)c(Cc2nnc(CCC(=O)NC(C3CC3)C3CC3)o2)c1	0	0	-3	-2	-4
Cc1ccc(NC(=O)/C(=C\c2ccc([N+](=O)[O-])cc2)NC(=O)c2ccccc2)cc1	-2	-7	0	-1	-2
Cc1ccc(C)c(NC(=O)COC(=O)CCCN=C2NS(=O)(=O)c3ccccc32)c1	0	0	1	3	-1
CC1=CC(=O)c2c(O)ccc(O)c2C1=O	45*	18	-2	25	66*
COc1ccc(Cl)cc1-n1c(C)cc(C=O)c1C	20	29	84*	86*	62*
O=[N+]([O-])c1c(NCCO)cc(N2CCC3(CC2)OCCO3)c2nonc12	0	1	-1	4	0
Cc1ccc(-c2ccc(CCC(=O)O)n2NC(=O)c2cccs2)cc1	28	35	nt	92*	nt
CCN1CCN(C(c2cccs2)C(C)NS(=O)(=O)c2ccc(Br)cc2)CC1 (stereo not given)	-4	-4	-2	-2	-3
O=C(NCCCO)Nc1ccc2nc(-c3ccco3)c(-c3ccco3)nc2c1	46*	29	28	46*	65*
O=C1C(Nc2ccc(O)cc2)=C/C(=N/S(=O)(=O)c2cccs2)c2ccccc21	-2	-10	-10	-3	-8
Cc1ccc(C)c(NC(=O)C(=O)NCc2ccccn2)c1	33	46*	27	34	49*
CCc1cccc(C)c1NC(=S)NCc1ccc2c(c1)cc(C)n2C	-2	-2	-4	-3	-1
O=C(Nc1ccc2nc(-c3ccco3)c(-c3ccco3)nc2c1)NC1CC1	35	20	14	37	50*
